# Measured values reported in the supplement of paper PMC10338343.
# ± gives the standard deviation.
# Test system: MILI (PIWIL2) piRISC loaded with piRNA #1 (26 nt)
# Test: pre-steady-state target cleavage rate (min^-1); guide: piRNA #1 5'p-UGAGGUAGUAGGUUGUAUAGUAUCCA; MIWI and MILI are mouse PIWI proteins and EfPiwi is from a freshwater sponge; tags in brackets are library labels; higher = faster piRNA-guided slicing of the target
# Conditions: auxiliary factor: 500 nM mouse GTSF1
# Procedure, shortened: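 Cleave-'n-Seq measured uncleaved targets by sequencing after a transcribed, DNA-blocked target RNA library […] was mixed with 1 nM active affinity-purified piRISC holding one synthetic guide, with or without 500 nM GTSF1 partner protein, at 33 °C in HEPES–potassium acetate buffer for 0–8 or 0–960 min. Counts were normalised to depth and to weakly complementary targets, three trials were pooled, and k3 was capped at 0.0001 min^-1. A burst-and-steady-state fit gave the pre-steady-state cleavage rate.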
# 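Note: 1 nM active piRISC with 0.1 nM target library at 33 °C single turnover.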
row,Sequence,pre-steady-state target cleavage rate
1,GGAGAGGAUACUAUACAACCUACUACCGCA,0.0764 ± 0.015
2,GGAGAGGAUACUAUACAUCCUACAACCUCA,0.125 ± 0.024
3,GGAGACGAUAUCUAUACAACCUACUACCUCA,0.0966 ± 0.013
4,GGAGACGAUACUAUACAACGUACUAGCUCA,0.00418 ± 0.0035
5,GGAGAGGAUACUAUACCAACCUACUACCUCA,0.0443 ± 0.0084
6,GGAGACGAUACUUUACAACCUACUUCCUCA,0.019 ± 0.0078
7,GGAGACGAUAGUAUACAACCUACUACCUGA,0.113 ± 0.017
8,GGAGACCAUACUAUACAACCAACUUCCUCA,0.00585 ± 0.003
9,GGAGUAGGAUACUAUACAACCUACUACCUCA,0.145 ± 0.016
10,GGAGAGGAUACUAUACAACCAUCUACCUCA,0.00516 ± 0.0022
11,GGAGAGGAAACUAUACAACCUACUACCACA,0.155 ± 0.03
12,GGAGACCUAUCUAUACAACCUACUACCCCA,0.123 ± 0.02
13,GGAGAGGAUACUAUACAACCUCCUACCUCA,0.0496 ± 0.0063
14,GGAGUGGAUACUACUACAACCUACUACCUCA,0.193 ± 0.012
15,GGAGACGAUACUAUACUACCUACUACCUCA,0.2 ± 0.013
16,GGAGUGGAUACUAUACAAACUACUACCUCA,0.195 ± 0.015
17,GGAGAGGGUACUAUACAACCUACUACCUCA,0.145 ± 0.013
18,GGAGACCUUACUAUAUAACCUACUACCUCA,0.124 ± 0.0081
19,GGAGACCAGUACUAUACAACCUACUACCUCA,0.177 ± 0.021
20,GGAGAGGAUACUAUACAAGGUACUACCUCA,0.0284 ± 0.0051

row,Sequence,pre-steady-state target cleavage rate
1,GGAGACCAUACUAUACAACAUACUACCUCA,0.0769 ± 0.0092
2,GGAGACCUUACUACACAACCUACUACCUCA,0.126 ± 0.017
3,GGAGACGAUACUAUACAACCGACUACCUCA,0.00402 ± 0.0035
4,GGAGUGGAUAGUAUACAACCUUCUACCUCA,0.0115 ± 0.0038
5,GGAGAGGAUCACUAUACAACCUACUACCUCA,0.086 ± 0.019
6,GGAGAGGUUACUAUACAACCUACUACGUCA,0.011 ± 0.0037
7,GGAGACCAUACUAUUCAAGCUACUACCUCA,0.182 ± 0.016
8,GGAGACCAUACUAUACGACCUACUACCUCA,0.0852 ± 0.016
9,GGAGUGGAUACUAUACAACGUACUACCUCA,0.0277 ± 0.0034
10,GGAGACGAUACUAUACAACCUACUUGCUCA,0.155 ± 0.052
11,GGAGACCUUACUAUACAACGUACUACCUCA,0.0177 ± 0.0026
12,GGAGACCUUACUAUACAUCCUACUACCUGA,0.195 ± 0.033
13,GGAGACGAUCACUAUACAACCUACUACCUCA,0.131 ± 0.019
14,GGAGACGAUACUAAUCAACCUACUACCUCA,0.182 ± 0.015
15,GGAGACGAUAGUAUACAUCCUACUACCUCA,0.232 ± 0.016
16,GGAGACGAUACUAUACAACCUGACUACCUCA,0.00401 ± 0.0024
17,GGAGACCAUACUAUACUACCUACUACCACA,0.217 ± 0.021
18,GGAGUGGAUACUAUACAACCAACUACCUCA,0.00575 ± 0.0022
19,GGAGACCUUACAUUACAACCUACUACCUCA,0.0294 ± 0.0055
20,GGAGACGAUACAUAUACAACCUACUACCUCA,0.111 ± 0.013
